Compound activity (PubChem)
SIRT5 inh: sirtuin-5 (human) deacylase inhibition. hit rate 1.1% among 330,000. Purified SirT5, succinyl-peptide AMC, trypsin-coupled fluorescence. inhibition, % at 15 µM. Q9NXA8; in the data active = inhibition above about 15%; inconclusive = no clear call, values can overlap the other calls
Target sequence (Q9NXA8 whole entry, looked up): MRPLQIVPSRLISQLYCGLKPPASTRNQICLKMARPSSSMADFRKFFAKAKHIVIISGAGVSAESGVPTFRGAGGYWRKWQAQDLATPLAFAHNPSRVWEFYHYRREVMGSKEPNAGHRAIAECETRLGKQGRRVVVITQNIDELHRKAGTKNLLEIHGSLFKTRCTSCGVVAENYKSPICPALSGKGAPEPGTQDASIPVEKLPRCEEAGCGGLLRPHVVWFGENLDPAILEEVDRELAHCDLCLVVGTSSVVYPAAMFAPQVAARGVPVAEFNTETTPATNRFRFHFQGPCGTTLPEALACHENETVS
LGR2 inh: inhibitors of bursicon-induced Drosophila LGR2 receptor cAMP signaling; HEK293 LGR2, CRE-luciferase, bursicon-stimulated, 4 h; inhibition, % at 9.99 µM; hit rate 0.35% among 380,000; AID 720647;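 active = drop in luminescence signal, shown as inhibition above about 50% in the replicate tests, limit read from the data, passing the limit was not always enough; inconclusive = probably only some replicates passing the limit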;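 also: agonist challenge used bursicon conditioned medium at about half maximal strength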
EWS-Fli inh: inhibitors of EWS/Fli oncoprotein transcriptional activity. inhibition, % at 12.6 µM. hit rate 0.67% among 350,000. AID 651661. A673 NR0B1-luciferase reporter, viability-normalised;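 active = mean inhibition of at least 50% after viability correction, with every replicate also passing that limit; inconclusive = mean reaches 50% but only one of two replicates passes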;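 also: firefly luciferase signal divided by Alamar Blue viability fluorescence both relative to DMSO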
PAX8 inh HTS: lowers PAX8-driven luciferase in RMG-I cells; RMG-I TPO-luciferase reporter, SteadyGlo, 24 h; inhibition, % at 12.6 µM; hit rate 1.2% among 360,000; AID 652154;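 active = mean replicate inhibition at least 60% with every replicate also reaching 60%; inconclusive = only one of the two criteria is met; inactive = mean below 60% and not all replicates reaching 60%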;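 also: luciferase light reporting Pax8 driven TPO promoter activity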
PGC1a acetyl inh: modulators of PGC1a acetylation; U2OS PGC1a acetylation, AlphaScreen anti-acetyl-lysine; with virally co-expressed GCN5 acetyltransferase; hit rate 0.17% among 350,000; inhibition, % at 15.6 µM;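 active = every replicate shows inhibition of at least 40%; inconclusive = mean inhibition at least 40% but some replicate below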
rRNA inh HTS: inhibitors of bacterial rRNA selective over humanized ribosomes. E. coli WT GFP vs humanized-ribosome RFP mutants, fluorescence, 24 h; active compounds read low; DMSO median 0, no signal -100. GFP signal change (wild-type ribosome), % (test concentration not listed). hit rate 1.6% among 350,000;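 active = significant combined selectivity score with lowered wild-type GFP, culture density cut under 30%, mutant RFP and density less affected; inactive = any of these conditions unmet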
Large screens that a line does not name were inactive. Only some compounds are listed: those with a hit (about 3.4% of all), similar ones and a draw of the others.

CCCN1[C@@H]2Cn3c(cccc3=O)[C@H]1[C@@H](C(=O)N(C)C)[C@@H]2CO	none (no result: PAX8 inh HTS, PGC1a acetyl inh)
Cc1ccccc1S(=O)(=O)N1[C@@H]2Cn3c(ccc(-c4cccnc4)c3=O)[C@H]1[C@@H](C(=O)O)[C@@H]2CO	none (no result: PGC1a acetyl inh)
ClCCN(CCCl)c1ccc(-n2cnc3c(Cl)ncnc32)cc1	EWS-Fli inh 55 (no result: SIRT5 inh)
O=C(NCC1=C(c2ccc3ccccc3c2)C[C@@H]2CC[C@H]1N2Cc1ccco1)c1ccncc1	SIRT5 inh 25
COC(=O)[C@H]1[C@H](CO)[C@H]2Cn3c(ccc(C4=CCCCC4)c3=O)[C@@H]1N2C(=O)CC1CC1	none
COc1ccc(OC(=O)N(C)C[C@@H]2OCc3ccccc3-c3c(n(C)c4ccccc34)C(=O)N([C@@H](C)CO)C[C@@H]2C)cc1	none
CC(=O)OC1(c2ccccc2)CCN(C)CC1(C)C (stereo not given)	SIRT5 inh 15
CN(C)C(=O)[C@H]1[C@H](CO)[C@H]2Cn3c(cccc3=O)[C@@H]1N2CC1CC1	none (no result: PAX8 inh HTS, PGC1a acetyl inh)
COC1CCC(OC2CC(C3(C)CCC4(CC(O)C(C)C(C(C)/C=C(\C)C(=O)C(C)CC(C)C(=O)O)O4)O3)OC3(OC(C4OC(O)(CO)C(C)CC4C)CC3C)C2C)OC1C (stereo not given)	SIRT5 inh 24, EWS-Fli inh 65, PAX8 inh HTS 106 (no result: LGR2 inh, rRNA inh HTS)
CCOC(=O)[C@]12Cc3cc4ccccc4cc3[C@H]1N(Cc1ccccc1)C(=O)c1cc(OC)ccc12	none (no result: PGC1a acetyl inh)
COc1ccc(CN2Cc3cnnn3-c3ccccc3C2C#N)cc1 (stereo not given)	LGR2 inh 96, EWS-Fli inh inconclusive, PAX8 inh HTS 62
N#Cc1cccc(-c2ccc([C@@H]3[C@@H](CO)N4CCCCN(C(=O)Cc5cccnc5)C[C@@H]34)cc2)c1	none
COC(=O)[C@H]1[C@H](CO)[C@H]2Cn3c(ccc(-c4cccnc4)c3=O)[C@@H]1N2S(=O)(=O)c1ccccc1F	none (no result: PGC1a acetyl inh)
CCN1C[C@]2(CO)CC[C@H](OC)[C@@]34C2[C@H](OC)[C@@](O)(C13)[C@@]1(O)C[C@H](OC)[C@H]2C[C@@H]4[C@@H]1[C@H]2OC	SIRT5 inh 24
Nc1c2c(nc3sc4c(c13)CCCCC4)CCCC2	rRNA inh HTS -23
N#CC1c2ccccc2-n2nncc2CN1Cc1cc(Cl)cc(Cl)c1 (stereo not given)	LGR2 inh 102, EWS-Fli inh 62, PAX8 inh HTS 106
C=C1C(=O)O[C@@H]2C[C@@H](C)[C@H]3C=CC(=O)[C@]3(O)C[C@@H]12	none (no result: SIRT5 inh)
CC=Cc1ccc2n(c1=O)C[C@@H]1[C@@H](CO)[C@H](C(=O)OC)[C@H]2N1CC1CC1 (mixture of isomers)	none (no result: PAX8 inh HTS, PGC1a acetyl inh)
CC(=O)N1C[C@@H]2C(c3ccccc3)[C@H](C1)N2CC1CC1 (stereo not given in full)	none (no result: SIRT5 inh, LGR2 inh, EWS-Fli inh, PAX8 inh HTS, PGC1a acetyl inh)
COC(=O)[C@H]1[C@H](CO)[C@H]2Cn3c(ccc(-c4ccccc4OC)c3=O)[C@@H]1N2Cc1ccccc1	none (no result: PAX8 inh HTS, PGC1a acetyl inh)
COc1cc(C2c3cc4c(cc3CC3COC(=O)C32)OCO4)cc(OC)c1O (stereo not given)	PAX8 inh HTS 75 (no result: PGC1a acetyl inh)
CCCCCCOc1ccc(CN2CCN(C)CC2)cc1	rRNA inh HTS -25 (no result: PAX8 inh HTS)
N[C@@H](Cc1ccc(N(CCCl)CCCl)cc1)C(=O)O	none
CC1C(OC(=O)CCC(=O)NC(C)(C)CO)O[C@H]2OC3(C)CC[C@H]4[C@H](C)CCC1C24OO3 (stereo not given in full)	PAX8 inh HTS 77 (no result: PGC1a acetyl inh)
CC1=CC(=C2C(=O)NC(=S)NC2=O)C=C(C(F)(F)F)N1Cc1ccccc1	EWS-Fli inh 54, PGC1a acetyl inh 88
CN(C)[C@@H]1C(=O)C(C(N)=O)=C(O)[C@@]2(O)C(=O)C3=C(O)c4c(O)cccc4[C@@](C)(O)C3[C@H](O)C12 (stereo not given in full)	SIRT5 inh 36
CCOC(=O)[C@]12Cc3cc4ccccc4cc3[C@H]1N(Cc1ccccc1)C(=O)c1ccccc12	SIRT5 inh 27 (no result: PGC1a acetyl inh)
COc1ccc(C#Cc2ccc([C@@H]3[C@@H](CO)N4CCCCN(C(=O)Cc5ccncc5)C[C@H]34)cc2)cc1	none (no result: EWS-Fli inh)
COC(=O)[C@@H]1[C@@H](CO)[C@@H]2Cn3c(cccc3=O)[C@H]1N2C(=O)C1CCC1	none (no result: LGR2 inh, PAX8 inh HTS, PGC1a acetyl inh, rRNA inh HTS)
CC(C)CC(NC(=O)CCCNC(=O)CCC(=O)OC1O[C@H]2OC3(C)CC[C@H]4[C@H](C)CCC(C1C)C24OO3)C(=O)O (stereo not given in full)	PAX8 inh HTS 74 (no result: PGC1a acetyl inh)
Oc1ccc2c3c1OC1c4oc5ccccc5c4C[C@@]4(O)[C@@H](C2)N(CC2CC2)CC[C@]314 (stereo not given in full)	rRNA inh HTS -20 (no result: SIRT5 inh, PAX8 inh HTS)
CC(C)NC(=O)N1C[C@@H]2C(c3ccccc3)[C@H](C1)N2C (stereo not given in full)	none (no result: SIRT5 inh, LGR2 inh, EWS-Fli inh, PAX8 inh HTS, PGC1a acetyl inh)
COc1ccc2c(c1OC)C(=O)OC2C1c2cc3c(cc2CCN1C)OCO3 (stereo not given)	none
CCOC(=O)[C@]12Cc3cc(Cl)ccc3[C@H]1N(C(C)C)C(=O)c1ccccc12	LGR2 inh 73, PAX8 inh HTS 86 (no result: PGC1a acetyl inh)
COC(=O)[C@@H]1[C@@H](CO)[C@@H]2Cn3c(ccc(C4=CCCCC4)c3=O)[C@H]1N2Cc1cccnc1	none
CCCCCN1C(=O)c2cc(OC)ccc2[C@@]2(C(=O)OCC)Cc3cc(Cl)ccc3[C@@H]12	LGR2 inh 67, EWS-Fli inh 57 (no result: PGC1a acetyl inh)
C=C1C(=O)OC2CC3(C)OC3CCC(C)=CC(OC(C)=O)C12 (stereo not given)	LGR2 inh 40, PAX8 inh HTS 95 (no result: SIRT5 inh)
C=C1C(=O)OC2CC3(C)OC3C3OC3C3=CC(OC3=O)C12 (stereo not given)	EWS-Fli inh 58 (no result: SIRT5 inh, LGR2 inh, PAX8 inh HTS, rRNA inh HTS)
COc1ccc(CN2Cc3cnnn3-c3ccccc3C2c2ccccc2)cc1 (stereo not given)	none (no result: SIRT5 inh)
O=C(O)[C@H]1[C@H](CO)[C@H]2Cn3c(ccc(-c4ccncc4)c3=O)[C@@H]1N2S(=O)(=O)c1ccccc1F	none (no result: PAX8 inh HTS, PGC1a acetyl inh)
CC(C)C(NC(=O)C(C(C)C)N(C)C)C(=O)N(C)C(C(=O)N1CCCC1C(=O)N1CCCC1C(=O)NCc1ccccc1)C(C)C (stereo not given)	EWS-Fli inh 56, PAX8 inh HTS 76
CCOC(=O)[C@]12Cc3cc(OC)ccc3[C@H]1N(C1CCCCC1)C(=O)c1ccccc12	LGR2 inh 50, EWS-Fli inh 57, PAX8 inh HTS 76 (no result: PGC1a acetyl inh)
NC(Cc1ccc(O)cc1)C(=O)NN=Cc1ccc(N(CCCl)CCCl)cc1 (stereo not given)	EWS-Fli inh 57
COc1cccc2c1C(=O)c1c(O)c3c(c(O)c1C2=O)CC(O)(C(C)=NO)CC3OC1CC(N)C(O)C(C)O1 (stereo not given)	LGR2 inh 63
